Experimental data from PubChem BioAssay AID1159580 (chemical genetic matrix, 2015).
Out of some 5,500 compounds screened, about 2,000 (36%) were called active. Roughly 18% stayed inconclusive and do not appear here. Rule as the data show it: active = normalized growth mostly below about 0.91 (no sharp cut-off); inconclusive = no clear call, values can overlap the other calls; inactive = mostly above about 0.92. This is one part of the list.

Assay: chemical genetic growth profiling, strain panel (AID 1159580);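 also: tested at 20 µM; growth read once vehicle control cultures reached saturation at 30 °C; 1 = growth at the plate median or of vehicle wells; lower values mean less growth of the strain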
Details: growth OD

Measured: normalized growth

CN1CCC(=C2c3ccccc3Sc3ccccc32)CC1
active: S. cerevisiae deletion strains, locus YLR039C, strain RIC1, active compounds read low 1.34 [resistant] | S. cerevisiae deletion strains, locus YLR262C, strain YPT6, active compounds read low 1.44 [resistant]
inactive: S. cerevisiae deletion strains, locus YJR075W, strain HOC1, active compounds read low 0.935 | S. cerevisiae deletion strains, locus YKL009W, strain mrt4, active compounds read low 0.982 | S. cerevisiae deletion strains, locus YKL068W, active compounds read low 1 | S. cerevisiae deletion strains, locus YKL085W, strain MDH1 (second series), active compounds read low 0.999 | S. cerevisiae deletion strains, locus YKL085W, strain MDH1, active compounds read low 0.999 | S. cerevisiae deletion strains, locus YKL160W, strain elf1, active compounds read low 1 | S. cerevisiae deletion strains, locus YKL190W, strain CNB1, active compounds read low 1 | S. cerevisiae deletion strains, locus YKR001C, strain vps1, active compounds read low 0.996 | S. cerevisiae deletion strains, locus YKR026C, strain gcn3, active compounds read low 1.03 | S. cerevisiae deletion strains, locus YKR091W, strain srl3, active compounds read low 1.03 | S. cerevisiae deletion strains, locus YLL001W, strain dnm1, active compounds read low 1.03 | S. cerevisiae deletion strains, locus YLL026W, active compounds read low 1.02 | S. cerevisiae deletion strains, locus YLL041C, strain sdh2, active compounds read low 1.01 | S. cerevisiae deletion strains, locus YLR027C, strain aat2, active compounds read low 1.02 | S. cerevisiae deletion strains, locus YLR058C, strain SHM2, active compounds read low 1 | S. cerevisiae deletion strains, locus YLR102C, strain apc9, active compounds read low 1.01 | S. cerevisiae deletion strains, locus YLR113W, strain HOG1, active compounds read low 0.979 | S. cerevisiae deletion strains, locus YLR221C, strain rsa3, active compounds read low 1 | S. cerevisiae deletion strains, locus YLR258W, strain gsy2, active compounds read low 1.04 | S. cerevisiae deletion strains, locus YLR262C, strain YPT6 (second series), active compounds read low 1.13 | S. cerevisiae deletion strains, locus YLR268W, strain sec22, active compounds read low 1.06 | S. cerevisiae deletion strains, locus YLR320W, strain mms22, active compounds read low 1.01 | S. cerevisiae deletion strains, locus YLR330W, strain CHS5, active compounds read low 0.994 | S. cerevisiae deletion strains, locus YLR342W, strain FKS1 (second series), active compounds read low 0.859 | S. cerevisiae deletion strains, locus YLR342W, strain FKS1, active compounds read low 1.03 | S. cerevisiae deletion strains, locus YLR357W, strain rsc2, active compounds read low 1.04 | S. cerevisiae deletion strains, locus YLR370C, strain arc18, active compounds read low 1.02 | S. cerevisiae deletion strains, locus YLR371W, strain rom2, active compounds read low 1.02 | S. cerevisiae deletion strains, locus YLR384C, strain iki3, active compounds read low 1.02 | S. cerevisiae deletion strains, locus YLR418C, strain cdc73, active compounds read low 0.874 | S. cerevisiae deletion strains, locus YML016C, strain PPZ1, active compounds read low 0.998 | S. cerevisiae deletion strains, locus YML032C, strain rad52, active compounds read low 1.01 | S. cerevisiae deletion strains, locus YML120C, strain ndi1, active compounds read low 0.985 | S. cerevisiae deletion strains, locus YML124C, strain tub3, active compounds read low 1.02 | S. cerevisiae deletion strains, locus YMR058W, strain fet3, active compounds read low 1.01 | S. cerevisiae deletion strains, locus YMR078C, strain ctf18, active compounds read low 1 | S. cerevisiae deletion strains, locus YMR125W, strain sto1, active compounds read low 1.03 | S. cerevisiae deletion strains, locus YMR129W, active compounds read low 1.01 | S. cerevisiae deletion strains, locus YMR205C, strain PFK2, active compounds read low 1.06 | S. cerevisiae deletion strains, locus YMR223W, strain ubp8, active compounds read low 0.962 | S. cerevisiae deletion strains, locus YMR231W, strain pep5, active compounds read low 1.02 | S. cerevisiae deletion strains, locus YMR263W, strain SAP30, active compounds read low 0.969 | S. cerevisiae deletion strains, locus YMR307W, strain GAS1, active compounds read low 1.05 | S. cerevisiae deletion strains, locus YNL067W, strain RPL9B, active compounds read low 0.997 | S. cerevisiae deletion strains, locus YNL071W, strain lat1, active compounds read low 1.01 | S. cerevisiae deletion strains, locus YNL128W, strain TEP1, active compounds read low 1.01 | S. cerevisiae deletion strains, locus YNL153C, strain GIM3, active compounds read low 0.982 | S. cerevisiae deletion strains, locus YNL183C, strain NPR1, active compounds read low 0.892 | S. cerevisiae deletion strains, locus YNL209W, strain ssb2, active compounds read low 1 | S. cerevisiae deletion strains, locus YNL233W, strain BNI4, active compounds read low 1 | S. cerevisiae deletion strains, locus YNL248C, strain rpa49, active compounds read low 0.958 | S. cerevisiae deletion strains, locus YNL250W, strain rad50, active compounds read low 1.01 | S. cerevisiae deletion strains, locus YNL271C, strain bni1, active compounds read low 1.02 | S. cerevisiae deletion strains, locus YNL298W, strain CLA4, active compounds read low 1 | S. cerevisiae deletion strains, locus YNL307C, strain MCK1, active compounds read low 0.993 | S. cerevisiae deletion strains, locus YNL322C, strain KRE1 (second series), active compounds read low 1.03 | S. cerevisiae deletion strains, locus YNL322C, strain KRE1, active compounds read low 1.01 | S. cerevisiae deletion strains, locus YNR049C, strain mso1, active compounds read low 1.02 | S. cerevisiae deletion strains, locus YNR052C, strain pop2, active compounds read low 0.973 | S. cerevisiae deletion strains, locus YOL006C, strain TOP1, active compounds read low 0.879 | S. cerevisiae deletion strains, locus YOL012C, strain htz1 0.875 | S. cerevisiae deletion strains, locus YOL147C, strain pex11, active compounds read low 1.01 | S. cerevisiae deletion strains, locus YOR001W, strain rrp6, active compounds read low 0.97 | S. cerevisiae deletion strains, locus YOR061W, strain CKA2, active compounds read low 1.01 | S. cerevisiae deletion strains, locus YOR069W, strain VPS5, active compounds read low 0.996 | S. cerevisiae deletion strains, locus YOR070C, strain gyp1, active compounds read low 1.02 | S. cerevisiae deletion strains, locus YOR080W, strain dia2, active compounds read low 1.03 | S. cerevisiae deletion strains, locus YOR083W, strain WHI5, active compounds read low 0.96 | S. cerevisiae deletion strains, locus YOR106W, strain vam3, active compounds read low 0.966 | S. cerevisiae deletion strains, locus YOR136W, strain idh2, active compounds read low 1.04 | S. cerevisiae deletion strains, locus YOR144C, strain elg1, active compounds read low 1.01 | S. cerevisiae deletion strains, locus YOR184W, strain ser1, active compounds read low 1.03 | S. cerevisiae deletion strains, locus YOR231W, strain MKK1, active compounds read low 0.99 | S. cerevisiae deletion strains, locus YOR265W, strain rbl2, active compounds read low 1.02 | S. cerevisiae deletion strains, locus YOR270C, strain vph1, active compounds read low 0.933 | S. cerevisiae deletion strains, locus YOR290C, strain snf2, active compounds read low 0.973 | S. cerevisiae deletion strains, locus YOR316C, strain cot1, active compounds read low 1.01 | S. cerevisiae deletion strains, locus YPL051W, strain arl3, active compounds read low 0.974 | S. cerevisiae deletion strains, locus YPL055C, strain LGE1, active compounds read low 0.958 | S. cerevisiae deletion strains, locus YPL078C, strain atp4, active compounds read low 0.983 | S. cerevisiae deletion strains, locus YPL106C, strain sse1, active compounds read low 1.09 | S. cerevisiae deletion strains, locus YPL240C, strain hsp82, active compounds read low 1.02 | S. cerevisiae deletion strains, locus YPL241C, strain CIN2, active compounds read low 1 | S. cerevisiae deletion strains, locus YPL256C, strain CLN2, active compounds read low 0.995 | S. cerevisiae deletion strains, locus YPR119W, strain clb2, active compounds read low 1.01 | S. cerevisiae deletion strains, locus YPR141C, strain kar3, active compounds read low 1.01 | S. cerevisiae deletion strains, locus YPR163C, strain tif3, active compounds read low 0.993 | S. cerevisiae deletion strains, locus YPR167C, strain met16, active compounds read low 1.01 | S. cerevisiae deletion strains, strain wtn01, active compounds read low 1.02 | S. cerevisiae strains, strain wild type, active compounds read low 0.993
